# Test results: PubChem BioAssay (EPA / NIEHS)
# Inconclusive results are not listed. Activity calls are given as the source filed them. Rule for the calls: active = hit-call score of the fitted dose curve at least 0.9, where 1 is the maximum; inconclusive = response in the unintended direction; inactive = score below 0.9.
# Key:
# [1] = target: human Phosphodiesterase 10 (PDE10), PDE10A (gene 10846) (UniProt Q9Y233); assay: NVS_ENZ_hPDE10: NovaScreen (NVS) Enzymatic Assay for human Phosphodiesterase 10 (PDE10) (AID 2283195)
# Chain of human Phosphodiesterase 10 (PDE10), PDE10A (gene 10846) (Q9Y233 whole entry, looked up): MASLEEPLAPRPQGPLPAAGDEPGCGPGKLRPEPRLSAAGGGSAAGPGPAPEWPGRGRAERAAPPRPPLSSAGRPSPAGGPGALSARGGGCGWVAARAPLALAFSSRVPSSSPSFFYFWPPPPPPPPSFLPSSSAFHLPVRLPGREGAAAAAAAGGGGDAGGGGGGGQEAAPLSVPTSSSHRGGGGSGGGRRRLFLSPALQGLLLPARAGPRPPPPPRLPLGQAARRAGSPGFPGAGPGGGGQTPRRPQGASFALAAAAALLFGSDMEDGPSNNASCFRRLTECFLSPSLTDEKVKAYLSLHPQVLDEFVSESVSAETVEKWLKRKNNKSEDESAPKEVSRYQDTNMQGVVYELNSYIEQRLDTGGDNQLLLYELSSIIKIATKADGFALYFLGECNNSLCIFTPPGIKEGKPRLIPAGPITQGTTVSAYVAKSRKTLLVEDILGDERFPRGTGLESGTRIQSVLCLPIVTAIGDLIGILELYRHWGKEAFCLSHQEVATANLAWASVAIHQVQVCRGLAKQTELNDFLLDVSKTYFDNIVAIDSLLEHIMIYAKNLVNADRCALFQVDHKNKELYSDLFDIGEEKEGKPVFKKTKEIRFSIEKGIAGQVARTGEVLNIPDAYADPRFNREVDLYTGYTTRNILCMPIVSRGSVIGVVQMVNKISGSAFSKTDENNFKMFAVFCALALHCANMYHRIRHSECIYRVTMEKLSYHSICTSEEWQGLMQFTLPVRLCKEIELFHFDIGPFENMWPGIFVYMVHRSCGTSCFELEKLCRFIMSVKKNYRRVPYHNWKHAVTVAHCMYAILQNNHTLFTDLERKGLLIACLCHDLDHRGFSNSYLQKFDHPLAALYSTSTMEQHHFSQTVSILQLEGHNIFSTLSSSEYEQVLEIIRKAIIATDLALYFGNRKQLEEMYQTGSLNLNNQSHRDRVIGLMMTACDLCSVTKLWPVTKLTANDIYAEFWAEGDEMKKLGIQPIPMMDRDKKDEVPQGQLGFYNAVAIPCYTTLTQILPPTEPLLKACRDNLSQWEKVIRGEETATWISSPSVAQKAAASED
# Summary of the method: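 PDE10A, cell-free; 1 h incubation; fluorescence intensity + electrophoretic mobility shift separating substrate/product; DMSO = baseline; 25 uM duplicate primary, CRC up to 50 uM.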
# [2] = target: human Dual Specificity Protein Phosphatase 3 (DUSP3), DUSP3 (gene 1845) (UniProt P51452); assay: NVS_ENZ_hDUSP3: NovaScreen (NVS) Enzymatic Assay for human Dual Specificity Protein Phosphatase 3 (DUSP3) (AID 2283152);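 note: phosphatase activity of recombinant human DUSP3 on a fluorogenic substrate without cells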
# Chain of human Dual Specificity Protein Phosphatase 3 (DUSP3), DUSP3 (gene 1845) (P51452 whole entry, looked up): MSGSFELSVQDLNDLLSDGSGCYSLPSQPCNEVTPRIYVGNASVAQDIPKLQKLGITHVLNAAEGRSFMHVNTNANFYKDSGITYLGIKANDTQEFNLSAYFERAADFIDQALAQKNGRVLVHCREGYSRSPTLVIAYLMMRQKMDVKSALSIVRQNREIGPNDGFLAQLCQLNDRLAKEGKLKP
# Method: NVS_ENZ_hDUSP3 is a biochemical, single-readout assay that uses extracted gene-proteins in a cell-free assay. Measurements were taken 0 hour after chemical dosing in a 96-well plate.NVS_ENZ_hDUSP3 is one of one assay component(s) measured or calculated from the NVS_ENZ_hDUSP3 assay. It is designed to make measurements of enzyme activity, a form of enzyme reporter, as detected with fluorescence intensity signals by Fluorescence technology.Data from the assay component NVS_ENZ_hDUSP3 was analyzed into 1 assay endpoint. This assay endpoint, NVS_ENZ_hDUSP3, was analyzed in the positive analysis fitting direction relative to DMSO as the negative control and baseline of activity. Using a type of enzyme reporter, loss-of-signal activity can be used to understand changes in the enzymatic activity as they relate to the gene DUSP3. Furthermore, this assay endpoint can be referred to as a primary readout, because this assay has produced multiple assay endpoints where this one serves a enzymatic activity function. To generalize the intended target to other relatable targets, this assay endpoint is annotated to the phosphatase intended target family, where the subfamily is dual-specific phosphatase.
# Binding assays used specific radioligands (tritiated, iodinated) with non-radioactive competitive displacement ligands in agonist or antagonist protocols (as indicated) and various reference compounds and inhibitors to titrate specific binding to receptors and transporters. Most enzyme assays (CYPs, kinases, phosphatases, proteases, HDACs) used recombinant protein and specific substrates (fluorescence mostly, some colorimetric and radioactive) and inhibitors, followed by a biochemical separation of substrate and product. All assays for the biochemical HTS were initially run in duplicate at a single concentration (10 uM for CYP450 assays and 25 uM for all others). […] Each assay was run with positive and negative controls, and concurrent controls on every plate. […]
# [3] = target: human Ephrin type-A Receptor 1 (EphA1), EPHA1 (gene 2041) (UniProt P21709); assay: NVS_ENZ_hEphA1: NovaScreen (NVS) Enzymatic Assay for human Ephrin type-A Receptor 1 (EphA1) (AID 2283158);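 note: activity is signal loss versus DMSO meaning EphA1 kinase inhibition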
# Chain of human Ephrin type-A Receptor 1 (EphA1), EPHA1 (gene 2041) (P21709 whole entry, looked up): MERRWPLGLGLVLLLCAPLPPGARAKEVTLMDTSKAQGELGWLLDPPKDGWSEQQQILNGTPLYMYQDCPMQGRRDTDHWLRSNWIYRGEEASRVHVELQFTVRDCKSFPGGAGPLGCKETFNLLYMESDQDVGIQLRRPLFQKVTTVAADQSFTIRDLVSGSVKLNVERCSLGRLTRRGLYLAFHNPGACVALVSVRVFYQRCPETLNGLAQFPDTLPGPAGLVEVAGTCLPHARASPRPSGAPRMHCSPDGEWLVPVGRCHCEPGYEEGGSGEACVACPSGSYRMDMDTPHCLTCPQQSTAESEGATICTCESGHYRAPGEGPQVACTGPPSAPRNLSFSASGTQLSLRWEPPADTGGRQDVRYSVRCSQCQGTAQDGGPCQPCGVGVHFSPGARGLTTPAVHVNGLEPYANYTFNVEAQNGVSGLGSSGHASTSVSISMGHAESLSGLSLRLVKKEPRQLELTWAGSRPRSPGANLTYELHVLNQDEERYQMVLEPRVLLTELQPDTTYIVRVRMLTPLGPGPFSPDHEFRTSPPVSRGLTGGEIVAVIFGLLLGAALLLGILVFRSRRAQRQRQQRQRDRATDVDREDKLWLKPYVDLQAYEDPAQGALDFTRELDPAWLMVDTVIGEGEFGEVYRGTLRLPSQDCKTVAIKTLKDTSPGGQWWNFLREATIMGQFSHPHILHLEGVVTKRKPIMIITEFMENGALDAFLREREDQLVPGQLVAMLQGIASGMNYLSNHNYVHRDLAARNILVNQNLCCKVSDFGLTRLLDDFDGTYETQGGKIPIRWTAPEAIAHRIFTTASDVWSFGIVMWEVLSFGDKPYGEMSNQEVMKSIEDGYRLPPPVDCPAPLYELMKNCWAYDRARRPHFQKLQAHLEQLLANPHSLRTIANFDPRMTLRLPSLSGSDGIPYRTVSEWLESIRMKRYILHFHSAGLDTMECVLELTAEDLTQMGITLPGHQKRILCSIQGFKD
# Summary of the method: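 Here the EphA1 protein is recombinant and the substrate fluorescent, with electrophoretic separation before fluorescence detection at 1 hour. Signal loss against DMSO defines activity; plate controls included; follow-up concentration series reach 50 uM.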
# [4] = target: human Phosphoinositide 3-kinase alpha (PI3Ka), PIK3CA (gene 5290) (UniProt P42336); assay: NVS_ENZ_hPI3Ka: NovaScreen (NVS) Enzymatic Assay for human Phosphoinositide 3-kinase alpha (PI3Ka) (AID 2283196)
# Chain of human Phosphoinositide 3-kinase alpha (PI3Ka), PIK3CA (gene 5290) (P42336 whole entry, looked up): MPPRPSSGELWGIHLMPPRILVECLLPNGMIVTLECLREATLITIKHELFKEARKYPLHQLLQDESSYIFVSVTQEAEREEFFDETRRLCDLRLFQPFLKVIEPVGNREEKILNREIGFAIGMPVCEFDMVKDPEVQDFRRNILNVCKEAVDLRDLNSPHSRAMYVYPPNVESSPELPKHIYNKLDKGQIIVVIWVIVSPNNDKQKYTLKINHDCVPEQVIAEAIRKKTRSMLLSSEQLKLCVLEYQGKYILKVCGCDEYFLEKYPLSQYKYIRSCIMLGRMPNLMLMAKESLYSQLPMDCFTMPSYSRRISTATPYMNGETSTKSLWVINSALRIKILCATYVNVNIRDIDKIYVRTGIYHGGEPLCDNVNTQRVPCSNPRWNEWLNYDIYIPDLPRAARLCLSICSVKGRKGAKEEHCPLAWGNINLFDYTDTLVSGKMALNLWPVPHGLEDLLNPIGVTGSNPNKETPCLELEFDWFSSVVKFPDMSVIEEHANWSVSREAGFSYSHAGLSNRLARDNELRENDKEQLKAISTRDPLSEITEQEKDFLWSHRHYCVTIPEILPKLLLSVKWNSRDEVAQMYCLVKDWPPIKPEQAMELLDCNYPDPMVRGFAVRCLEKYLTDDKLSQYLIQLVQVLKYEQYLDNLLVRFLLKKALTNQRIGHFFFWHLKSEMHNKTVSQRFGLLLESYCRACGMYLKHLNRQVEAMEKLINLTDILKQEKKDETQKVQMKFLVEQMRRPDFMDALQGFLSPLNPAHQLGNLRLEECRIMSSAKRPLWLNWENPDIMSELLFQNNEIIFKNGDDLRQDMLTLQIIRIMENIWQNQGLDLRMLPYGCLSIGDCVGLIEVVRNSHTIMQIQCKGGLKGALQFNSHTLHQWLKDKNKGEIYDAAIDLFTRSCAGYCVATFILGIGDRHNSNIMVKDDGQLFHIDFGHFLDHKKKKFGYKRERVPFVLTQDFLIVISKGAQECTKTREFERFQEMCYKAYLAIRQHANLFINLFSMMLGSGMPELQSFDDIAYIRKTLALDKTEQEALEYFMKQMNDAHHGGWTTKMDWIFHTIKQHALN
# Summary of the method: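 Enzyme activity as fluorescence after mobility-shift separation of substrate and product, 1 h reaction, recombinant human PI3Kα; concentration-response to 50 uM max for chemicals passing a 25 uM duplicate screen.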
# [5] = target: human Caspase 5 (CASP5), CASP5 (gene 838) (UniProt P51878); assay: NVS_ENZ_hCASP5: NovaScreen (NVS) Enzymatic Assay for human Caspase 5 (CASP5) (AID 2283137)
# Chain of human Caspase 5 (CASP5), CASP5 (gene 838) (P51878 whole entry, looked up): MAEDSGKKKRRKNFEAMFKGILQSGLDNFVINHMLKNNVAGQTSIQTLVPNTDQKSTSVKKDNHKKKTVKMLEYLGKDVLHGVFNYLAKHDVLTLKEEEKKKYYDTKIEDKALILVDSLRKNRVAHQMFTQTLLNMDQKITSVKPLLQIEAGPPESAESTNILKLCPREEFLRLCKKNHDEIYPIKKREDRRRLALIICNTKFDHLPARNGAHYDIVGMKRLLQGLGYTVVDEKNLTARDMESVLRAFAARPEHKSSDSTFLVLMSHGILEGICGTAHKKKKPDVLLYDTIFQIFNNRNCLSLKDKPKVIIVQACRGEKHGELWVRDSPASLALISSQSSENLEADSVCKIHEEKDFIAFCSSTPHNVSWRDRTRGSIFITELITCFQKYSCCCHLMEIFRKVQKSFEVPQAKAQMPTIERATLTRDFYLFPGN
# Summary of the method: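 Cell-free protease assay with bacterially expressed CASP5 and a fluorescent substrate, measured at 2 h. Values fitted relative to DMSO as baseline, from concentration-response series topping at 50 uM.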
# [6] = target: human Beta-secretase (BACE), BACE1 (gene 23621) (UniProt P56817); assay: NVS_ENZ_hBACE: NovaScreen (NVS) Enzymatic Assay for human Beta-secretase (BACE) (AID 2283140);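 note: hits are inhibitors that reduce fluorescent substrate signal versus DMSO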
# Chain of human Beta-secretase (BACE), BACE1 (gene 23621) (P56817 whole entry, looked up): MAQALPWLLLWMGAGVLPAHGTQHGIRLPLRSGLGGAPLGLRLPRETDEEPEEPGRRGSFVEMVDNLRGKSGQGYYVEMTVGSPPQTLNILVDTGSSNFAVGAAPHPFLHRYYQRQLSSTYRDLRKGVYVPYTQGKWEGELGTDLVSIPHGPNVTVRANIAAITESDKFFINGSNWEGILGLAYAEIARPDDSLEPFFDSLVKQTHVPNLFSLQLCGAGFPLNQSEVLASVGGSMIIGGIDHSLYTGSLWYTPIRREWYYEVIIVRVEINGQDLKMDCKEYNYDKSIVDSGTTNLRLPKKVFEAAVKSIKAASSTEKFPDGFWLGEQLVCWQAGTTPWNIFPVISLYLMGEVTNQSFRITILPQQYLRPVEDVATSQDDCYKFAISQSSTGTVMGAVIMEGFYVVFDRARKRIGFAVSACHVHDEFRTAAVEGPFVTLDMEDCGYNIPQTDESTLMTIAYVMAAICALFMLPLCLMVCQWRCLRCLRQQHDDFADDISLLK
# Summary of the method: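 Recombinant BACE1 (SF9 extract) incubated with compound and fluorescent substrate, 1 h. Plates carried positive and DMSO negative controls. Initial single dose 25 uM, duplicate; confirmation by concentration series.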
# [7] = target: human Matrix Metalloproteinase-9 (MMP9), MMP9 (gene 4318) (UniProt P14780); assay: NVS_ENZ_hMMP9: NovaScreen (NVS) Enzymatic Assay for human Matrix Metalloproteinase-9 (MMP9) (AID 2283190);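 note: cell-free recombinant MMP9 protease activity read by fluorescent substrate signal; active means inhibition seen as loss of fluorescence signal versus DMSO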
# Chain of human Matrix Metalloproteinase-9 (MMP9), MMP9 (gene 4318) (P14780 whole entry, looked up): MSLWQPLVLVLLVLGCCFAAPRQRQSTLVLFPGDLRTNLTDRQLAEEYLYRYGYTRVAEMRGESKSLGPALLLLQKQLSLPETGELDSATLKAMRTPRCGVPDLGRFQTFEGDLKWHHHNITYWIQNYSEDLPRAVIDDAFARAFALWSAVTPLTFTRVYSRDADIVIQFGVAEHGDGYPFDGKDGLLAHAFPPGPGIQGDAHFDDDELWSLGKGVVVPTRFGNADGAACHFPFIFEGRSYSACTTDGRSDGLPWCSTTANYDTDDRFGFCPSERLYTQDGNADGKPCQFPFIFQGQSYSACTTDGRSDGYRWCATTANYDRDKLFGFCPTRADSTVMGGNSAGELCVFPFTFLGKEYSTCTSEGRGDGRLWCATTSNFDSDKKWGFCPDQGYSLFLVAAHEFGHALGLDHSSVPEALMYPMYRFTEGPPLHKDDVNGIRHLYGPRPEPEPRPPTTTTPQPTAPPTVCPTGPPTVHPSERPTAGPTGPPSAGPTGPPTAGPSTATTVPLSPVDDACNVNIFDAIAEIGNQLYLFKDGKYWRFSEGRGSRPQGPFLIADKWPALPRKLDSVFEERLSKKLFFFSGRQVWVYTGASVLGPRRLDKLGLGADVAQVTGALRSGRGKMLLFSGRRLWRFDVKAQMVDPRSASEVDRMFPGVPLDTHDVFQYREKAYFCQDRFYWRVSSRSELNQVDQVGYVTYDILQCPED
# Summary of the method: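 Cell-free fluorescence-intensity enzyme activity assay using extracted protein, read 1 h after dosing. Loss of signal versus DMSO baseline indicates inhibition; primary screen in duplicate at 25 uM, actives followed up in concentration series.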
# [8] = target: sheep Cyclooxygenase-1 (Cox1), PTGS1 (gene 443551) (UniProt P05979); assay: NVS_ENZ_oCOX1: NovaScreen (NVS) Enzymatic Assay for sheep Cyclooxygenase-1 (Cox1) (AID 2283239);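 note: actives reduce cyclooxygenase activity so potencies are for inhibitors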
# Method: NVS_ENZ_oCOX1 is a biochemical, single-readout assay that uses extracted gene-proteins from Ovine seminal vesicles in a tissue-based cell-free assay. Measurements were taken 0.66 hour after chemical dosing in a 96-well plate.NVS_ENZ_oCOX1 is one of one assay component(s) measured or calculated from the NVS_ENZ_oCOX1 assay. It is designed to make measurements of enzyme activity, a form of enzyme reporter, as detected with absorbance signals by Colorimetric technology.Data from the assay component NVS_ENZ_oCOX1 was analyzed into 1 assay endpoint. This assay endpoint, NVS_ENZ_oCOX1, was analyzed in the positive analysis fitting direction relative to DMSO as the negative control and baseline of activity. Using a type of enzyme reporter, loss-of-signal activity can be used to understand changes in the enzymatic activity as they relate to the gene PTGS1. Furthermore, this assay endpoint can be referred to as a primary readout, because this assay has produced multiple assay endpoints where this one serves a enzymatic activity function. To generalize the intended target to other relatable targets, this assay endpoint is annotated to the oxidoreductase intended target family, where the subfamily is cyclooxygenase.
# Binding assays used specific radioligands (tritiated, iodinated) with non-radioactive competitive displacement ligands in agonist or antagonist protocols (as indicated) and various reference compounds and inhibitors to titrate specific binding to receptors and transporters. Most enzyme assays (CYPs, kinases, phosphatases, proteases, HDACs) used recombinant protein and specific substrates (fluorescence mostly, some colorimetric and radioactive) and inhibitors, followed by a biochemical separation of substrate and product. All assays for the biochemical HTS were initially run in duplicate at a single concentration (10 uM for CYP450 assays and 25 uM for all others). […] Each assay was run with positive and negative controls, and concurrent controls on every plate. The follow-up (secondary) screen tested active chemical-pairs in concentration series, as well as a few additional assays not tested in the primary screen, some selected negative inactives, and several cases re-run in the concentration series for confirmatory purposes.
# [9] = target: human Vascular Endothelial Growth Factor Receptor 1 (VEGFR1), FLT1 (gene 2321) (UniProt P17948); assay: NVS_ENZ_hVEGFR1: NovaScreen (NVS) Enzymatic Assay for human Vascular Endothelial Growth Factor Receptor 1 (VEGFR1) (AID 2283226)
# Summary of the method: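 Cell-free assay of recombinant human VEGFR1 kinase with substrate, measured 1 h after dosing; fluorescence with electrophoretic mobility-shift separation of substrate and product, referenced to DMSO; primary screen at 25 uM in duplicate, actives then run in concentration series.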
# [10] = target: human Esterase Plasma (ES), BCHE (gene 590) (UniProt P06276); assay: NVS_ENZ_hES: NovaScreen (NVS) Enzymatic Assay for human Esterase Plasma (ES) (AID 2283157)
# Summary of the method: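 Chemicals were added to plasma-extracted human enzyme in a cell-free format, and activity was read colorimetrically after 0.25 hour. Activity loss was referenced to DMSO; concentration-response top dose was 50 uM.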
structure (smiles),measurement,setting,value
C=C(C)CCO,AC50,[1],38.2 µM (active)
O=C1CCC(=O)N1Cl,AC50,[2],16.5 µM (active)
O=C1CCCC(=O)O1,outcome,[1],inactive
Cc1cc(C)c(C)c(C)c1,outcome,[3],inactive
same,outcome,[4],inactive
O=Nc1ccc(O)cc1,AC50,[5],13.5 µM (active)
same,outcome,[1],inactive
c1ccc2c(c1)ccc1cc3c(ccc4ccccc43)cc12,AC50,[5],5.15 µM (active)
same,AC50,[6],13 µM (active)
same,AC50,[7],4.46 µM (active)
same,AC50,[8],22.5 µM (active)
CC1(C)S[C@@H]2[C@H](NC(=O)COc3ccccc3)C(=O)N2[C@H]1C(=O)O,outcome,[6],inactive
NC(=O)NNC(N)=O,outcome,[1],inactive
C#CC1(O)CC[C@H]2[C@@H]3CCC4=CCCC[C@@H]4[C@H]3CC[C@@]21C (some centres not stated),AC50,[8],43.8 µM (active)
CNC(=S)N(C)C,AC50,[3],18.6 µM (active)
same,AC50,[7],1.04 µM (active)
same,outcome,[4],inactive
same,outcome,[9],inactive
CC1OC1C1CCC2(C)OC2C1 (configuration not stated),outcome,[1],inactive
CCO[Si](CCCN=C=O)(OCC)OCC,outcome,[8],inactive
CCCCC(CC)COC(=O)c1ccccc1O (configuration not stated),AC50,[6],11.1 µM (active)
CC(C)(C)c1n[nH]c(=O)n(N)c1=O,outcome,[1],inactive
CCC(C)C=O (configuration not stated),AC50,[7],8.8 µM (active)
same,AC50,[1],16.2 µM (active)
CC(CC=O)CCCC(C)(C)O (configuration not stated),outcome,[8],inactive
Cc1ccc(N)c([N+](=O)[O-])c1,AC50,[3],43.4 µM (active)
same,AC50,[1],25 µM (active)
same,outcome,[4],inactive
S=C(NC1CCCCC1)NC1CCCCC1,outcome,[3],inactive
same,AC50,[7],6.33 µM (active)
Cc1ccc(C2OC[C@@H]3OC(c4ccc(C)cc4)O[C@H]([C@H](O)CO)[C@@H]3O2)cc1 (some centres not stated),outcome,[1],inactive
CC(C)(c1cc(Br)c(OCCO)c(Br)c1)c1cc(Br)c(OCCO)c(Br)c1,outcome,[3],inactive
same,AC50,[1],20.2 µM (active)
same,AC50,[4],2.62 µM (active)
CCCOC(=O)CCCCC(=O)OCCC,AC50,[4],2 µM (active)
same,AC50,[9],42.3 µM (active)
N#[N+]c1ccc2c(S(=O)(=O)[O-])cccc2c1O,AC50,[5],9.03 µM (active)
same,AC50,[2],14.9 µM (active)
same,outcome,[3],inactive
same,outcome,[4],inactive
same,AC50,[8],5.62 µM (active)
COc1ccc2nc(N)sc2c1,AC50,[8],14.9 µM (active)
COCCOCCOCCOCCOC,outcome,[3],inactive
same,outcome,[4],inactive
Nc1cccc(C(F)(F)F)c1,outcome,[1],inactive
O=CN1CCCCC1,outcome,[1],inactive
Cn1c(=O)[nH]c2ncn(C)c2c1=O,outcome,[1],inactive
CCC(CC)C(=O)O,AC50,[3],4.56 µM (active)
c1ccc(-c2ccccn2)nc1,outcome,[8],inactive
C=CCOCC(O)CCl (configuration not stated),outcome,[5],inactive
same,outcome,[6],inactive
OCCCS,outcome,[1],inactive
CCCCC/C=C\C/C=C\CCCCCCCC(=O)OC,AC50,[5],6.61 µM (active)
CCCCCCCCCCc1ccccc1,outcome,[1],inactive
c1ccc2c(c1)ccc1ncccc12,AC50,[10],20.2 µM (active)
C/C=C\C/C=C/CCCCCCCCOC(C)=O,outcome,[3],inactive
same,AC50,[7],13.7 µM (active)
same,AC50,[8],25 µM (active)
CCOC(=O)[C@H](C)O,outcome,[1],inactive
CCCCCCCCCCCCCCCC[N+](C)(C)CC,AC50,[6],6.41 µM (active)
same,AC50,[2],20.8 µM (active)
same,outcome,[3],inactive
same,outcome,[7],inactive
same,outcome,[1],inactive
same,AC50,[4],1.95 µM (active)
same,outcome,[9],inactive
C=C(C)C(=O)OCC(C)C,outcome,[1],inactive
